Experimental data: PubChem BioAssay AID1851 (National Center for Advancing Translational Sciences (NCATS), 2009)
Among all 16,000 compounds or so, about 5,100 (32%) were called active. Not shown: some 25% with an inconclusive outcome. Calls follow the shape of the dose curve; as a rule, active = well fitted curve in the direction sought with a large enough effect; inconclusive = small, poorly fitted or top-dose-only effect, or effect the other way; inactive = no such curve, though single readings can be large or run the other way. The list shows a part of the results.

target: Cytochrome P450 3A4 (Homo sapiens) (UniProt P08684); assay: Cytochrome panel assay with activity outcomes; settings: recombinant CYP, pro-luciferin dealkylation, luminescence, p450-cyp3a4; series mostly up to 57.1 µM; activity, negative = inhibition: at the top concentration
Sequence (P08684 whole entry, looked up): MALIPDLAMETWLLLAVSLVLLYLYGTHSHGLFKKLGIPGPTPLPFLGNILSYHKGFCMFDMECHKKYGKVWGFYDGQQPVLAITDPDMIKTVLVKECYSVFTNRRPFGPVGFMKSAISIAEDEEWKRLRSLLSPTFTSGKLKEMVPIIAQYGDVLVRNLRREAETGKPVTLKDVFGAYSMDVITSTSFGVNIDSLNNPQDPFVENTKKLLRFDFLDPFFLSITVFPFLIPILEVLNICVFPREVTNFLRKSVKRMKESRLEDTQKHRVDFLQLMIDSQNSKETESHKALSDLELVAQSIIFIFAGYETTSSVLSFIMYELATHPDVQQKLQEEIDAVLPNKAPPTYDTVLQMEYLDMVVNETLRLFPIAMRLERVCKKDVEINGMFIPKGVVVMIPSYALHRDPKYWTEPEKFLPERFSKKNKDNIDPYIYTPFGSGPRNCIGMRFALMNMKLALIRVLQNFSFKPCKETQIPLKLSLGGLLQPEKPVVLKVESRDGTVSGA
% is scaled to controls: 0 for no effect and ±100 for the full control effect.

AC50, inactive:
O=[N+]([O-])c1ccc(N2CCCCC2)c(Cl)c1N1CCCCC1
COc1ccc(C)cc1NC(=O)CCC(=O)Nc1nnc(C(F)(F)F)s1
Cc1ccc(OC(=O)c2cccc(C(=O)Oc3ccc(C)cn3)n2)nc1

AC50, active:
O=C1CC(SC(=Nc2ccccc2)Nc2ccccc2)C(=O)N1c1cccc(Cl)c1 (stereo unspecified) 11.2 µM
CC1CC/C(=C\c2ccc3c(c2)OCO3)C(=O)/C1=C/c1ccc2c(c1)OCO2 (stereo unspecified) 1.58 µM
Cc1cc(NC(=O)CSc2nnc(-c3ccccc3)n2Cc2ccco2)no1 15.8 µM
CC1Cc2ccccc2N1C(=O)CCN1C(=O)C2C3C=CC(C3)C2C1=O (stereo unspecified) 1.41 µM
COc1cccc(-c2nc(N(C)Cc3ccco3)c3ccccc3n2)c1 10 µM
CCOC(=O)C1=C(C)Nc2ncnn2C1c1cccnc1 (stereo unspecified) 11.2 µM
CCSc1nc2ccccc2n1C(=O)/C=C\c1ccc(OC)c(OC)c1 20 µM
COc1cccc(-c2cc(N(C)Cc3ccco3)ncn2)c1 25.1 µM
FC(F)(F)c1ccccc1-c1ccc2ncnc(NC3CC3)c2c1 1.58 µM
O=C(c1cc(C(F)(F)F)cc(C(F)(F)F)c1)N1CCC[C@@]2(CCN(c3ncccn3)C2)C1 10 µM
CCOc1cc(/C=C2\N=C(C)OC2=O)cc(Br)c1OCC(=O)OC 10 µM
c1cncc(-c2nc(NCc3cccs3)c3ccccc3n2)c1 2 µM
CCCCOc1ccc(/C=C/C(=O)NCCc2nc3ccccc3[nH]2)cc1 12.6 µM
CCN(CCCNC(=O)CC(C(=O)N1CCc2ccccc21)n1ccnc1)c1ccccc1 (stereo unspecified) 0.794 µM
O=C(CCCn1c(=S)[nH]c2cc3c(cc2c1=O)OCO3)N1CCN(c2ccccc2)CC1 0.447 µM
Cc1sc(NC(=O)c2ccco2)c(C(c2ccncc2)N2CCOCC2)c1C (stereo unspecified) 3.16 µM
c1cn(-c2ncnc3ccc(-c4ccoc4)cc23)cn1 0.631 µM
O=C(N/N=C\c1cn(-c2ccccc2)nc1-c1ccccc1)c1ccc2c(c1)OCO2 1.58 µM
COc1ccc(Oc2c(C=O)c3ccccc3n2C)cc1 17.8 µM
Cc1ccc(S(=O)(=O)CCC(=O)Nc2nc3c(s2)CCCC3)cc1 8.91 µM
Cc1cc2c(cc1C)NC(c1nc3ccccc3[nH]1)C1=C(CC(C)(C)CC1=O)N2 (stereo unspecified) 12.6 µM
CC(C)CC(C(=O)NCC1CCCO1)N(C(=O)Cn1nnc(-c2ccc(F)cc2)n1)c1ccccc1F (stereo unspecified) 14.1 µM
Cc1nn(C(C)C(=O)Nc2sc3c(c2C#N)CCCC3)c(C)c1[N+](=O)[O-] (stereo unspecified) 15.8 µM
CC(C)Oc1ccc(/C(O)=C2/C(=O)C(=O)N(Cc3cccnc3)C2c2ccco2)cc1 (stereo unspecified) 14.1 µM
Cc1cccn2c(=O)c(/C=N/O)c(N3CCCC3)nc12 12.6 µM
O=C(Cc1cccs1)N1CCC(c2nc3c(nnn3Cc3ccccc3Cl)c(=O)[nH]2)CC1 3.16 µM
CCn1c(CCNC(=O)c2ccc(Cl)cc2Cl)n[nH]c1=S 14.1 µM
CCNC(=S)N1CCC(NC(=O)C2CCCCC2)CC1 14.1 µM
COc1cc(NC(=O)c2ccccc2Cl)ccc1NC(=O)c1ccco1 14.1 µM
CC(C)(C)NC(=O)CSc1nnc(Cc2ccc3c(c2)OCO3)n1C1CCCCC1 0.447 µM
COc1cccc(C(CC(=O)Nc2cccc3ccccc23)NC(=O)c2ccccc2)c1 (stereo unspecified) 2.24 µM
CCNc1ncc2nc(-c3cn(C)c4ccccc34)c(=O)n(Cc3cccc(OC)c3)c2n1 3.98 µM
CN(C)S(=O)(=O)Oc1cccc(C(=O)Nc2ccc(Cl)c(Cl)c2)c1 25.1 µM
CCOC(=O)C(=CNc1cccc(C)c1C)C(=O)OCC 15.8 µM
O=C(Oc1ccccc1)N1CCC[C@@]2(CCN(c3ccccn3)C2)C1 10 µM
CCC(C)NC(=O)CCS(=O)(=O)c1ccc(Br)s1 (stereo unspecified) 0.891 µM
COCCn1c(=O)c(-c2cn(C)c3ccccc23)nc2cnc(Oc3ccccc3)nc21 3.16 µM
COc1ccc(C(=O)c2cnc3ccccc3c2-c2ccccc2)cc1 12.6 µM
CC(C)(CNC(=O)c1ccc([N+](=O)[O-])c(Cl)c1)CNC(=O)c1ccc([N+](=O)[O-])c(Cl)c1 8.91 µM
COc1ccccc1-c1cncnc1NCc1cccs1 0.398 µM
Cc1ccc(NC(=O)C2(NC(=O)c3cccc(N4C(=O)CSC4c4ccccc4)c3)CCCCC2)cc1 (stereo unspecified) 2.82 µM
Cc1noc(C)c1-c1cncnc1N1CCN(C)CC1 12.6 µM
Cc1ccc(NC(=S)NC(=O)c2c(-c3ccccc3Cl)noc2C)cc1 14.1 µM
Cn1c(=O)c2c(n(Cc3ccccc3)c1=O)NC(=O)C2CC(=O)NCc1cccc(Cl)c1 (stereo unspecified) 6.31 µM
CCn1c(SCc2cccc(C)c2)nnc1-c1ccc(C)cc1 8.91 µM
Cn1cccc1C(=O)N1CCC[C@@]2(CCN(Cc3nccs3)C2)C1 15.8 µM
Cc1ccc2c(c1)N(CCC(=O)NCc1ccc3c(c1)OCO3)C(=O)CO2 0.112 µM

activity, negative = inhibition, inactive:
Oc1ccc(/C=N/NC(=S)NCc2ccco2)cc1 -2.66% [at 2.29 µM]
Cc1nnc(NC(=O)CSc2ncnc3c2cnn3-c2ccccc2C)s1 -12.1%
N#CCCn1c(=O)c(-c2cccc(C#N)c2)nc2cnc(Oc3ccccc3)nc21 -12.2%
CCCS(=O)(=O)N1CCCC(C(=O)N2CCN(C(=O)OCC)CC2)C1 (stereo unspecified) 22.2%
N#C/C(=C\c1ccccc1)c1nc2ncccc2[nH]1 -24% [at 2.29 µM]
O=C(N/N=C/c1ccc(Cl)cc1Cl)Nc1ccccc1 -14%
O=C(O)c1ccc(C(=O)c2ccccc2C(=O)O)cc1C(=O)O -0.636% [at 11.4 µM]
Cc1cn([C@H]2C[C@H](O)[C@@H](COC(N)=O)O2)c(=O)[nH]c1=O -22.2% [at 11.4 µM]
Clc1ccccc1NN(Cc1ccccn1)c1ccccc1Cl -2.68% [at 11.4 µM]
CC(=O)Nc1cccc(NC(=O)C2CCCN2C(=O)Nc2ccccc2C)c1 (stereo unspecified) 0.0054% [at 11.4 µM]
COC(=O)C/C=C\[C@@H](C)[C@@H](/C=N\OC[C@@H](O)COCc1ccco1)OC -28.9% [at 11.4 µM]
Cn1c(CNS(=O)(=O)c2ccc(F)cc2)n[nH]c1=S -10.2%
C=CCOc1cccc(/C=N/NC(=O)C(=O)NCc2ccco2)c1 -17.7%
CC(C)CSC[C@@H]1O[C@H](n2cnc3c(N)nccc32)[C@H](O)[C@@H]1O -25.4% [at 11.4 µM]
O=S1(=O)C=C(N2CCOCC2)c2ccccc21 -21% [at 11.4 µM]
CCN(c1ccccc1)S(=O)(=O)c1ccc(NC(=S)NC(=O)c2ccc(Br)o2)cc1 6.12%
C[C@H](CN(C)C)C(O)(c1ccccc1)c1ccccc1 -14.1% [at 11.4 µM]
CC[C@](N)(CCC(=O)O)C(=O)O 1.31%
CN1CCCN(C)C1c1cc([N+](=O)[O-])ccc1O -5.36% [at 11.4 µM]
O=C1CCCN1CC(O)CS(=O)(=O)c1ccccc1 (stereo unspecified) -2.95%
N#Cc1c2n(c3c(=S)nc[nH]c13)CCCCC2 9.26% [at 2.29 µM]
CN(C)CCNC(=O)c1cc(Br)ccc1Cl -12.1%
CCOC(=O)N1CCN(c2nc(-c3ccco3)cc(C(F)(F)F)n2)CC1 -18%
O=C(O)c1nn(-c2ccccc2)ccc1=O -15.6% [at 11.4 µM]
COc1ccccc1NC(=S)NC(=O)c1ccc(-c2ccc(Cl)cc2)o1 -7.71% [at 2.29 µM]
CCCCNC(=O)NC1C(NC(=O)NCCCC)N(C)C(=O)N1C (stereo unspecified) -6.75%
Cc1cccc(C)c1OCC(O)CNC(C)(C)C (stereo unspecified) -9.33%
COc1ccc(/C=C(/C#N)C(=O)Nc2cc(C)ccc2C)cc1C(=O)O -6.61%
COC(=O)[C@@H]1CC[C@H](C)[C@@H](c2ccc(C)cc2)N1C(=O)c1ccc(/C=N\O[C@@H]2O[C@H](COC(C)=O)[C@H](OC(C)=O)[C@H](OC(C)=O)[C@H]2OC(C)=O)cc1 -14.4% [at 11.4 µM]
C=C(C)C(=O)N1CC2(CC(c3cccc(NC(=O)c4ccccc4)c3)=NO2)C[C@@H]1C(N)=O (stereo partly specified) 14.3%
CN(C)CCNCCN -3.91% [at 11.4 µM]
COc1ccc(Cc2ccccc2C(=O)O)c2ccccc12 -12.8% [at 11.4 µM]
O=C(N/N=C/c1cccc(OC2CSC2)c1)c1ccccc1O -1.49% [at 2.29 µM]
NCCCCCCCCCCN 3.58%
c1ccc2c(NC3CCNCC3)nc(-c3ccoc3)nc2c1 -5.63%
CCCCc1ccc2nc(NC(=O)OC)[nH]c2c1 7.68% [at 25.6 µM]
CC(/C=N/NC(=O)c1cccc([N+](=O)[O-])c1)=C\c1ccccc1 -14.1%
CC(=O)c1cn(CCCCCCCCCCn2cc(C(C)=O)c(=O)[nH]c2=O)c(=O)[nH]c1=O 2.06% [at 2.29 µM]
CCSc1nc2nc(C)cc(C)n2n1 -7.32%
COc1c(/C=N/Nc2ccc([N+](=O)[O-])cc2[N+](=O)[O-])c(C)nn1-c1ccccc1 -17.2%
COc1cc(CN2CCN(C(=O)CC(C)C)CC2)cc(OC)c1OC 3.38%
CCOC(=O)c1[nH]c(C)c(C)c1C -10.8%
Clc1ccc(-c2nnc(-c3ccc(Br)cc3)c(N3CCSCC3)n2)cc1 -17.3%
Cc1ccc(NC(=O)CCC(=O)NNS(=O)(=O)c2ccccc2)c(C)c1 21.8% [at 2.29 µM]
O=C1OCCC=C1[C@@H](O)CCc1ccccc1 -19.7% [at 11.4 µM]
Cc1cc(C)n2c(SCC(=O)N(C)C3CCS(=O)(=O)C3)nnc2n1 (stereo unspecified) -7.37%
